From PubChem BioAssay (NCI) come the findings set out here.

Among the test systems are SR leukemia; RPMI-8226 leukemia; OVCAR-8 ovarian; OVCAR-5 ovarian; OVCAR-4 ovarian; SK-OV-3 ovarian; IGROV1 ovarian; OVCAR-3 ovarian; NCI/ADR-RES ovarian; T-47D breast; BT-549 breast; MDA-MB-435 melanoma; MCF7 breast; HCT-116 colon; HCC-2998 colon; KM12 colon; SW-620 colon; HS 578T breast.
What all share (experiment): NCI-60 one-dose screen, 48 h (100 = growth as untreated, 0 = no growth, -100 = all killed)
Holding throughout (details): 10 µM unless noted

Compounds without any hit were thinned out: in the full panel of roughly 83,000, 20% have a hit.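 Activity criterion: percent growth below 10, measured after cells in 96-well plates were exposed to a single compound concentration for 48 hours.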 Values without a mark were called inactive. Active and inactive are the calls of the source.

For `CCCCCCCCCc1cc[n+](CC(=O)c2ccc([N+](=O)[O-])cc2)cc1`, the growth with SR leukemia was -14.3% (active); with RPMI-8226 leukemia, -25.8% (active); with OVCAR-8 ovarian, 11.7%; in the test on OVCAR-5 ovarian, 18.9%; with OVCAR-4 ovarian, 19.8%; in the test with SK-OV-3 ovarian it was 50%. Also, the growth is 26.6% in the test with IGROV1 ovarian; 3.13% (active) with OVCAR-3 ovarian; 66.3% in the test on NCI/ADR-RES ovarian; 22.2% in the test with T-47D breast; 15.2% with BT-549 breast; -20.8% (active) in the test on MDA-MB-435 melanoma. For the same molecule, the growth was -41.3% (active) with MCF7 breast, -34.5% (active) in the test on HCT-116 colon, -76.3% (active) in the test on HCC-2998 colon and -31.5% (active) in the test with KM12 colon.
Take `COc1ccccc1CNCCCN1C(=O)c2ccc3c4c(ccc(c24)C1=O)C(=O)N(CCCNCc1ccccc1OC)C3=O`: the growth with SR leukemia was -45.7% (active); with RPMI-8226 leukemia, -31.8% (active); with OVCAR-8 ovarian, -47.1% (active); in the test on OVCAR-5 ovarian it was -27.4% (active); with OVCAR-4 ovarian it was -96.5% (active); with SK-OV-3 ovarian it was 0% (active). Also, the growth in the test with IGROV1 ovarian is -58.2% (active); in the test on OVCAR-3 ovarian, -59.9% (active); in the test with NCI/ADR-RES ovarian it was -2.55% (active); in the test on T-47D breast, -22.9% (active); in the test with BT-549 breast it was -71.6% (active); in the test on MDA-MB-435 melanoma, -79.3% (active). The growth was -63.9% (active) with MCF7 breast, -60.5% (active) with HCT-116 colon, -94.7% (active) in the test on HCC-2998 colon and -79% (active) in the test with KM12 colon.
Regarding `CC(=O)Nc1ccc(S(=O)(=O)Cl)cc1`, the growth in the test with SR leukemia is 86.8%; with RPMI-8226 leukemia it was 100%; in the test on OVCAR-8 ovarian, 113%; in the test with OVCAR-5 ovarian, 109%; in the test on OVCAR-4 ovarian, 110%; in the test on SK-OV-3 ovarian it was 106%. The growth in the test with IGROV1 ovarian was 116%; in the test with OVCAR-3 ovarian, 112%; in the test on NCI/ADR-RES ovarian it was 116%; in the test on T-47D breast, 101%; in the test on BT-549 breast, 114%; in the test with MDA-MB-435 melanoma, 115%. Besides, the growth with SW-620 colon was 115%; with MCF7 breast it was 96%; in the test with HCT-116 colon, 111%; in the test on HCC-2998 colon, 108%; with KM12 colon, 107%.
As to `COC(=O)C(C(=O)OC)C(Br)C(Br)C(Br)c1ccccc1` (stereo not drawn), the growth with SR leukemia was -10% (active); with RPMI-8226 leukemia, 80.5%; in the test with OVCAR-8 ovarian, 91.8%; with OVCAR-5 ovarian, 120%; in the test on OVCAR-4 ovarian, 90.1%; in the test on SK-OV-3 ovarian, 109%. Moreover, the growth in the test with OVCAR-3 ovarian was 92.6%; in the test on NCI/ADR-RES ovarian it was 111%; in the test with T-47D breast, -32.9% (active); with BT-549 breast, 108%; in the test on MDA-MB-435 melanoma it was 91.2%; in the test with SW-620 colon, 18.6%. In addition, the growth was 8.14% (active) in the test with MCF7 breast, 16.5% with HCT-116 colon, 110% in the test on HCC-2998 colon and 101% in the test with KM12 colon.
As for `COC(=O)C(N)CC(C)C` (stereo not drawn), the growth in the test with SR leukemia was 86.4%; with RPMI-8226 leukemia it was 99.2%; in the test on OVCAR-8 ovarian, 101%; with OVCAR-5 ovarian, 108%; in the test with OVCAR-4 ovarian, 111%; in the test on SK-OV-3 ovarian, 111%. The growth is 109% with OVCAR-3 ovarian; 111% with HS 578T breast; 106% in the test on NCI/ADR-RES ovarian; 92% with T-47D breast; 97.9% in the test on BT-549 breast; 106% in the test with MDA-MB-435 melanoma. For the same molecule, the growth in the test with SW-620 colon was 103%; in the test with MCF7 breast it was 98.3%; in the test on HCT-116 colon, 93.5%; in the test on HCC-2998 colon, 111%; in the test with KM12 colon, 93.8%.
In the case of `CCOC(=O)c1sc(NS(=O)(=O)c2ccccc2)nc1C`, the growth was 102% with SR leukemia; 120% in the test on RPMI-8226 leukemia; 114% in the test with OVCAR-8 ovarian; 107% with OVCAR-5 ovarian; 111% in the test with OVCAR-4 ovarian; 106% with SK-OV-3 ovarian. The growth was 133% in the test on OVCAR-3 ovarian; 111% in the test on HS 578T breast; 114% with NCI/ADR-RES ovarian; 111% with T-47D breast; 126% in the test with MDA-MB-435 melanoma; 111% with SW-620 colon. Moreover, the growth in the test with MCF7 breast is 96.2%; with HCT-116 colon it was 57.9%; in the test on HCC-2998 colon, 27.5%; in the test on KM12 colon, 129%.
Take `CCCCCSc1ccc2nc(NC(=O)OCCC)sc2c1`: the growth with SR leukemia was 34.2%; with RPMI-8226 leukemia, 29.6%; with OVCAR-8 ovarian it was 65.8%; in the test with OVCAR-5 ovarian, 86.3%; in the test on OVCAR-4 ovarian, 35.1%; in the test on SK-OV-3 ovarian, 41.9%. The growth was 13.3% in the test with OVCAR-3 ovarian; 23.9% with HS 578T breast; 22.7% in the test with NCI/ADR-RES ovarian; 38.1% with T-47D breast; 34.2% in the test with BT-549 breast; -40.5% (active) with MDA-MB-435 melanoma. The growth was 22.9% with SW-620 colon; 14.3% in the test with MCF7 breast; 25.3% in the test with HCT-116 colon; 74% in the test on HCC-2998 colon; 24.9% in the test on KM12 colon.
In the case of `CC1=C[C@@H]2c3c(c(O)c(O)c4oc5cc(O)cc(O)c5c(=O)c34)[C@@H](c3cc(O)c(O)c4oc5cc(O)cc(O)c5c(=O)c34)[C@@H]2C(C)(C)C1`, the growth was 4.52% (active) in the test on SR leukemia; -4.75% (active) in the test on RPMI-8226 leukemia; 7.34% (active) in the test on OVCAR-8 ovarian; 19.6% in the test on OVCAR-5 ovarian; 22.3% with OVCAR-4 ovarian; 12.9% in the test with IGROV1 ovarian. Besides, the growth with OVCAR-3 ovarian is -10.4% (active); in the test with HS 578T breast, 8.08% (active); with NCI/ADR-RES ovarian, 68.8%; in the test on BT-549 breast, 12.1%; in the test with MDA-MB-435 melanoma, -42.1% (active); with SW-620 colon, -50.9% (active). Besides, the growth with MCF7 breast is -44.8% (active); in the test with HCT-116 colon, -78.8% (active); with HCC-2998 colon, -34.5% (active); in the test on KM12 colon, -55.2% (active).
Consider `CC(=O)c1nn(-c2ccc(C)cc2)cc1C(=O)c1cc2c(ccc3ccccc32)oc1=O`, for which the growth in the test with SR leukemia was 84%; in the test with RPMI-8226 leukemia it was 93.5%; with OVCAR-8 ovarian, 101%; with OVCAR-5 ovarian, 102%; in the test with OVCAR-4 ovarian, 87.3%; in the test with SK-OV-3 ovarian, 80.4%. Besides, the growth in the test on OVCAR-3 ovarian was 98.4%; in the test with HS 578T breast, 96.7%; in the test on NCI/ADR-RES ovarian, 101%; in the test on T-47D breast, 75.2%; in the test on BT-549 breast, 85.5%; in the test on MDA-MB-435 melanoma, 99%. In addition, the growth with SW-620 colon was 100%; in the test with MCF7 breast, 87.5%; in the test on HCT-116 colon, 89.4%; in the test on HCC-2998 colon it was 103%; with KM12 colon, 95.1%.
